Test results from PubChem BioAssay AID651640 (Broad Institute, 2012).
Screen size: about 350,000 compounds; about 6,000 (1.7%) were called active. About 5% were inconclusive and are not listed. This is one part of a sample in which actives are shown more often than they occur. Cut-off read from the data, not from the text of the source: active = CPE inhibition above about 20% (passing the limit was not always enough); inconclusive = no clear call, values can overlap the other calls; tested in BHK-21 cells.

Experiment: inhibitors of DENV2 cytopathic effect, primary screen, cell-based, plate reader, single concentration (AID 651640);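 note: 0% = median of neutral control wells and 100% = median of positive control wells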
Details: DENV2-infected cells, cytopathic effect rescue, at 9.99 µM, stronger effect = higher value

CPE inhibition, inactive:
COC(=O)C[C@@H]1C[C@H]2c3cc(NC(=O)CN(C)C)ccc3O[C@H]2[C@H](CO)O1 1.76%, Cc1ccccc1-c1ccc2c(c1)O[C@@H](CN(C)Cc1ccncc1)[C@@H](C)CN([C@H](C)CO)S2(=O)=O 7.62%, Cc1cc(C(=O)NNC(=O)c2ccccc2O)c(C)o1 -2.62%, CO[C@@H]1CN(C)C(=O)c2ccc(NS(=O)(=O)c3ccc(Cl)cc3)cc2OC[C@H](C)N(C(=O)NC(C)C)C[C@H]1C 9.25%, CN(C)CC(=O)N[C@H]1CC[C@H](CCNC(=O)C2CCCCC2)O[C@H]1CO -1.04%, CN1CCN(C(=O)C[C@H]2CC[C@H]3[C@@H](COC[C@H](O)CN3CC3CCOCC3)O2)CC1 -5%, Cc1c(C)n2c(SCC(=O)N3CCCC3)nnc2[nH]c1=O 13.9%, C[C@@H]1CN([C@H](C)CO)S(=O)(=O)c2ccc(C#C[C@@H](C)O)cc2O[C@H]1CN(C)C(=O)C1CCCCC1 -8.28%, C[C@@H]1CN([C@H](C)CO)C(=O)c2cc(C3=CCCC3)cnc2O[C@H]1CN(C)C 0.588%, CC(C)CC#Cc1ccc([C@H]2[C@H]3CN(C(=O)CN4CCOCC4)CC(=O)N3[C@H]2CO)cc1 -1.35%, Cc1cc([N+](=O)[O-])nn1Cc1ccc(F)cc1 -2.03%, C[C@@H]1CN([C@H](C)CO)C(=O)c2cccc(NC(=O)c3ccncc3)c2O[C@@H]1CN(C)S(=O)(=O)c1cn(C)cn1 15%, C[C@@H]1CN([C@@H](C)CO)C(=O)c2cc(C3=CCCC3)cnc2O[C@H]1CN(C)C(=O)c1ccccn1 1.01%, CNC[C@@H]1Oc2c(NC(=O)Nc3ccc(F)cc3)cccc2C(=O)N([C@@H](C)CO)C[C@@H]1C 0.246%, CO[C@@H]1CN(C)C(=O)c2cc(NC(=O)c3cc(C)on3)ccc2OC[C@@H](C)N(C(C)=O)C[C@@H]1C 5.53%, C[C@@H]1CCCCO[C@@H](CN(C)Cc2ccc3c(c2)OCO3)[C@@H](C)CN([C@@H](C)CO)C(=O)c2cc(NC(=O)Nc3ccccc3)ccc2O1 -0.739%, Cc1noc(C)c1NC(=O)Nc1ccc2c(c1)C(=O)N([C@@H](C)CO)C[C@H](C)[C@H](CN(C)S(=O)(=O)c1cn(C)cn1)OCCCC[C@@H](C)O2 -4.2%, COc1ccc2c3c([nH]c2c1)[C@H](CO)N(Cc1cccc(F)c1)CC31CCN(CC2CC2)CC1 -32.6%, C[C@@H]1CN([C@@H](C)CO)C(=O)c2cc(NC(=O)Nc3cccc4ccccc34)ccc2O[C@@H](C)CCCCO[C@@H]1CN(C)S(=O)(=O)c1ccc(Cl)cc1 -12.5%, C[C@@H]1CCCCO[C@H](CN(C)C(=O)Nc2ccc(C(F)(F)F)cc2)[C@H](C)CN([C@H](C)CO)C(=O)c2cc(NC(=O)Nc3ccc(C(F)(F)F)cc3)ccc2O1 2.81%, CCCN1[C@H](C(=O)N2CCOCC2)[C@@H](CO)[C@@H]2Cn3c(ccc(/C=C/c4ccccc4)c3=O)[C@@H]21 14.1%, COc1cc2c(cc1OC)CN(CC(=O)Nc1ccc(F)cc1)CC2 -5.5%, N#C[C@H]1N[C@H](CO)[C@H]1c1ccc(-c2cccc(F)c2)cc1 3.16%, C[C@@H]1CN([C@H](C)CO)C(=O)c2cc(NC(=O)Nc3ccc4c(c3)OCO4)ccc2O[C@@H](C)CCCCO[C@@H]1CN(C)Cc1ccc2c(c1)OCO2 -24.7%, O=C(NCc1ccncc1)c1ccc(NS(=O)(=O)c2cccc([N+](=O)[O-])c2)cc1 -0.812%, C[C@H](NC(=O)C[C@@H]1C[C@@H]2c3cc(NS(=O)(=O)c4ccc(F)cc4)ccc3O[C@@H]2[C@@H](CO)O1)c1ccccc1 2.95%, COc1ccccc1NC(=O)N[C@H]1C=C[C@H](CC(=O)N[C@@H](C)c2ccccc2)O[C@H]1CO 4.39%, CCCCCCNC(=O)O[C@]12C[C@@H](C(=O)OC)[C@@H](C(=O)OC)C[C@@]1(O)CN(S(=O)(=O)c1ccc(C)cc1)C2 -1.36%, CO[C@@H]1CN(C)C(=O)c2ccc(NS(=O)(=O)c3cn(C)cn3)cc2OC[C@H](C)N(CCC(F)(F)F)C[C@@H]1C -5.08%, C[C@@H]1CN([C@H](C)CO)C(=O)c2cc(C#CCN(C)C)cnc2O[C@@H]1CN(C)C(=O)Cc1cccnc1 6.92%, CNC(=O)C[C@H]1CC[C@H]2[C@@H](COc3ccc(NS(=O)(=O)c4ccc(F)cc4)cc3C(=O)N2C)O1 -4.93%, C[C@H]1CN([C@@H](C)CO)C(=O)c2cc(C3=CCCC3)cnc2O[C@H]1CN(C)Cc1ccccc1C(=O)O 10.8%, CC(C)NC(=O)N(C)C[C@H]1Oc2ccc(NS(C)(=O)=O)cc2CC(=O)N([C@@H](C)CO)C[C@H]1C -8.84%, C[C@H]1CN([C@@H](C)CO)C(=O)Cc2cc(NC(=O)Nc3cccc4ccccc34)ccc2O[C@@H]1CN(C)S(C)(=O)=O -2.56%, CCc1ccc(C(=O)CSc2nnc(C)c(=O)[nH]2)cc1 -2.63%

CPE inhibition, active:
Cc1cc(C)c(-c2c(O)c3ccccc3n(C)c2=O)c(C)c1 72%, C[C@H](CO)N1C[C@H](C)[C@H](CN(C)S(C)(=O)=O)Oc2ncc(C3=CCCC3)cc2C1=O 32.1%, O=C(Cc1cccnc1)N[C@H]1CC[C@H](CCn2cc(-c3ccccc3F)nn2)O[C@H]1CO 20%, C[C@H]1CCCCO[C@H](CN(C)C(=O)NC2CCCCC2)[C@@H](C)CN([C@@H](C)CO)C(=O)c2cc(NC(=O)Nc3ccc4c(c3)OCO4)ccc2O1 34.9%, C[C@H](CO)N1C[C@H](C)[C@H](CN(C)C(=O)NC2CCCCC2)Oc2c(NC(=O)C3CC3)cccc2C1=O 20.6%, CCc1ccc2c(c1)NC(=O)C2(C)Cc1ccc(OC(F)(F)F)cc1 (configuration not stated) 48.3%, C[C@H]1CN([C@@H](C)CO)C(=O)Cc2cc(NC(=O)Nc3cccc4ccccc34)ccc2O[C@@H]1CN(C)C 25.6%
